Measurements: paper PMC5540273 (PLoS ONE, 2017)

Assays:
Settings in all cases: concentration: 1 μM, replicates: in singlicate; n = 1
ERBB2 = test system: ERBB2
ERBB3 = test system: ERBB3
ERBB4 = test system: ERBB4
ERK1 = test system: T1, ERK1
T1 construct: gene MAPK3

ERK2 = test system: T2, ERK2
T2 construct: gene MAPK1

ERK3 = test system: T3, ERK3
T3 construct: gene MAPK6

ERK4 = test system: T4, ERK4
T4 construct: gene MAPK4

ERK5 = test system: T5, ERK5
T5 construct: gene MAPK7

ERK8 = test system: T6, ERK8
T6 construct: gene MAPK15

ERN1 = test system: ERN1
FAK = test system: T7, FAK
T7 construct: gene PTK2

FER = test system: FER
FES = test system: FES
FGFR1 = test system: FGFR1
FGFR2 = test system: FGFR2
FGFR3 = test system: FGFR3
FGFR4 = test system: FGFR4
FGR = test system: FGR
FLT1 = test system: FLT1
FLT3-autoinhibited = test system: FLT3-autoinhibited
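Note: KINOMEscan kinase panel screen.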

Row | Compound | %Inh (ERBB2) | %Inh (ERBB3) | %Inh (ERBB4) | %Inh (ERK1) | %Inh (ERK2) | %Inh (ERK3) | %Inh (ERK4) | %Inh (ERK5) | %Inh (ERK8) | %Inh (ERN1) | %Inh (FAK) | %Inh (FER) | %Inh (FES) | %Inh (FGFR1) | %Inh (FGFR2) | %Inh (FGFR3) | %Inh (FGFR4) | %Inh (FGR) | %Inh (FLT1) | %Inh (FLT3-autoinhibited)
1 | CN(C)CCN(C)C(=O)c1cc(-c2ccncc2)c(-c2ccc(Cl)c(O)c2)o1.Cl.Cl [SB-710397] | 53% | 26% | 33% | 2% | 0% | 0% | 0% | 0% | 0% | 0% | 0% | 0% | 0% | 0% | 0% | 5% | 0% | 16% | 43% | 0%
2 | O=C(Nc1ccc2c(c1)OCO2)NC1CCN(c2ccnc(Nc3ccc(F)cc3)n2)C1 (stereo not shown) [GSK1379724] | 45% | 0% | 44% | 0% | 0% | 17% | 0% | 0% | 7% | 0% | 0% | 7% | 15% | 0% | 0% | 7% | 7% | 11% | 19% | 0%
3 | Cc1cc(N2Cc3ccccc3C2)nc(Nc2ccc(S(=O)(=O)N3CCOCC3)cc2)n1.Cl [GSK1669917] | 0% | 0% | 26% | 0% | 0% | 0% | 19% | 0% | 0% | 0% | 0% | 25% | 9% | 0% | 11% | 15% | 1% | 0% | 9% | 0%
4 | C[C@@H]1CCCCN1c1cc(-c2ccc3c(N)n[nH]c3c2)nc(N)n1 [GSK2258759] | 18% | 0% | 12% | 8% | 0% | 5% | 0% | 0% | 0% | 0% | 0% | 0% | 0% | 0% | 0% | 7% | 3% | 17% | 14% | 0%
5 | COc1cc(Nc2nccc(N3CCC(NC(=O)Nc4cc(C)ccc4C)C3)n2)cc(OC)c1OC (stereo not shown) [GSK1379762] | 11% | 0% | 0% | 9% | 0% | 5% | 4% | 0% | 41% | 15% | 0% | 0% | 0% | 5% | 11% | 30% | 0% | 14% | 22% | 0%
6 | Fc1cccc(COc2nnc(-c3ccc4c(c3)CCO4)o2)c1 | 3% | 13% | 0% | 0% | 13% | 0% | 0% | 8% | 0% | 15% | 0% | 0% | 14% | 5% | 0% | 0% | 0% | 19% | 0% | 3%
7 | Nc1ncnc2[nH]c(-c3ccccc3)nc12 [AH5015] | 14% | 0% | 0% | 4% | 0% | 0% | 0% | 0% | 31% | 12% | 8% | 0% | 8% | 2% | 0% | 25% | 2% | 31% | 2% | 0%
8 | Nc1nc(-c2nccs2)c(-c2ccnc3ccccc23)s1 [GW693542] | 36% | 0% | 27% | 6% | 0% | 0% | 18% | 0% | 0% | 0% | 0% | 15% | 0% | 8% | 0% | 0% | 8% | 9% | 24% | 0%
9 | Cc1cccc(-c2nc(Nc3ccncc3)c3ccccc3n2)n1 [GW855857] | 7% | 43% | 0% | 0% | 9% | 0% | 7% | 30% | 17% | 0% | 31% | 0% | 13% | 5% | 7% | 2% | 6% | 31% | 0% | 0%
10 | Cl.Oc1ccc(-c2nc(-c3ccccc3)[nH]c2-c2ccncc2)cc1 [SB-428218] | 57% | 31% | 27% | 0% | 0% | 0% | 16% | 38% | 0% | 0% | 0% | 0% | 17% | 0% | 4% | 0% | 9% | 62% | 0% | 0%
11 | CN1C(=O)C(Nc2ccc(Cl)c(C(=O)O)c2)=C(c2ccc(Cl)cc2)C1=O [SB-404290] | 0% | 0% | 8% | 0% | 0% | 0% | 0% | 1% | 0% | 0% | 7% | 5% | 0% | 0% | 0% | 0% | 0% | 0% | 0% | 22%
12 | Clc1cc(Cl)cc(Nc2ccnc(Nc3cc(Cl)cc(Cl)c3)n2)c1 [GSK175726] | 22% | 0% | 36% | 0% | 0% | 14% | 20% | 0% | 0% | 13% | 0% | 13% | 9% | 0% | 50% | 22% | 6% | 46% | 16% | 0%
13 | COc1ccc(C2=C(Nc3cccc(C(=O)O)c3)C(=O)NC2=O)cc1 [SB-390765] | 0% | 0% | 0% | 0% | 7% | 19% | 1% | 10% | 7% | 21% | 13% | 0% | 21% | 13% | 13% | 14% | 0% | 6% | 4% | 17%
14 | Cc1ccc(-c2cc(-c3c[nH]nc3-c3ccccn3)ccn2)cc1 [GW684088] | 43% | 36% | 0% | 37% | 0% | 3% | 18% | 0% | 0% | 0% | 0% | 13% | 21% | 0% | 0% | 30% | 9% | 22% | 5% | 22%
